Reference: ChEMBL document CHEMBL1961873, “Compounds: GSK PKIS; Assays: Nanosyn kinase panel” (2012)

Assays:
[1] = molecular target: Mast/stem cell growth factor receptor Kit (Homo sapiens) (UniProt P10721); settings: at 1 µM
[2] = system: Mast/stem cell growth factor receptor Kit (Homo sapiens), P10721 [D816V]; settings: at 0.1 µM
[3] = system: Mast/stem cell growth factor receptor Kit (Homo sapiens), P10721 [D816V]; settings: at 1 µM
[4] = system: Mast/stem cell growth factor receptor Kit (Homo sapiens), P10721 [T670I]; settings: at 0.1 µM
[5] = system: Mast/stem cell growth factor receptor Kit (Homo sapiens), P10721 [T670I]; settings: at 1 µM
[6] = system: Mast/stem cell growth factor receptor Kit (Homo sapiens), P10721 [V560G]; settings: at 0.1 µM
[7] = system: Mast/stem cell growth factor receptor Kit (Homo sapiens), P10721 [V560G]; settings: at 1 µM
[8] = molecular target: Tyrosine-protein kinase Lck (Homo sapiens) (UniProt P06239); settings: at 0.1 µM
[9] = molecular target: Tyrosine-protein kinase Lck (Homo sapiens) (UniProt P06239); settings: at 1 µM
[10] = molecular target: Leukocyte tyrosine kinase receptor (Homo sapiens) (UniProt P29376); settings: at 0.1 µM
[11] = molecular target: Leukocyte tyrosine kinase receptor (Homo sapiens) (UniProt P29376); settings: at 1 µM
[12] = molecular target: Tyrosine-protein kinase Lyn (Homo sapiens) (UniProt P07948); settings: at 0.1 µM
[13] = molecular target: Tyrosine-protein kinase Lyn (Homo sapiens) (UniProt P07948); settings: at 1 µM
[14] = molecular target: Tyrosine-protein kinase Lyn (Homo sapiens) (UniProt P07948); settings: at 0.1 µM; remark: listed apart in the source
[15] = molecular target: Tyrosine-protein kinase Lyn (Homo sapiens) (UniProt P07948); settings: at 1 µM; remark: listed apart in the source
[16] = molecular target: T1, Tyrosine-protein kinase Mer (Homo sapiens) (UniProt Q12866); settings: at 0.1 µM
T1 sequence (whole entry): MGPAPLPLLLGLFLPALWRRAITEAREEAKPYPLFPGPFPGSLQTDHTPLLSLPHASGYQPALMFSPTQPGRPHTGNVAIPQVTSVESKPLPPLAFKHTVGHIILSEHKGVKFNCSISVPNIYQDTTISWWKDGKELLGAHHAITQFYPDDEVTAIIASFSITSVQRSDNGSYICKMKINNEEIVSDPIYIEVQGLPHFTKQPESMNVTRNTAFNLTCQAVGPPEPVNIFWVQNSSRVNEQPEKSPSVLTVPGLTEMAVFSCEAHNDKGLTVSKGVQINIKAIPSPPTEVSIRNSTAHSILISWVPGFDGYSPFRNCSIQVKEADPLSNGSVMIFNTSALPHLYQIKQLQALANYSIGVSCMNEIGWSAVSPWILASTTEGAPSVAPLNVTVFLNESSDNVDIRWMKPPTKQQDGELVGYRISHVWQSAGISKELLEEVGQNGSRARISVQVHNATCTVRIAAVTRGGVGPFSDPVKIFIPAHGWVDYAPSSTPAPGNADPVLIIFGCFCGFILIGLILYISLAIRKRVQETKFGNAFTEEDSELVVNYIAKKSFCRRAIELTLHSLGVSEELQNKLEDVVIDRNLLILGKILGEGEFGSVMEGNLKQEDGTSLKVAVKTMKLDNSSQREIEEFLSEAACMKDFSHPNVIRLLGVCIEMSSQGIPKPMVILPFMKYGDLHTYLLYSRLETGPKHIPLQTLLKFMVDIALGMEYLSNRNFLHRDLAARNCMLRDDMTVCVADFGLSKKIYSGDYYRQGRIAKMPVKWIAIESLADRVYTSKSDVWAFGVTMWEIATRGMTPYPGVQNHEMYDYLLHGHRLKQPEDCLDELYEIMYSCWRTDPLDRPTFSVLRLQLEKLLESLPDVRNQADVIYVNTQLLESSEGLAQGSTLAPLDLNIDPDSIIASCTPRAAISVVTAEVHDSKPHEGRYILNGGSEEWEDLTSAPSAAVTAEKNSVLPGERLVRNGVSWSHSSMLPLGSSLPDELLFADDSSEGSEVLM

[17] = molecular target: T1, Tyrosine-protein kinase Mer (Homo sapiens); settings: at 1 µM
[18] = molecular target: Hepatocyte growth factor receptor (Homo sapiens) (UniProt P08581); settings: at 0.1 µM
[19] = molecular target: Hepatocyte growth factor receptor (Homo sapiens) (UniProt P08581); settings: at 1 µM
[20] = molecular target: T2, Muscle, skeletal receptor tyrosine-protein kinase (Homo sapiens) (UniProt O15146); settings: at 0.1 µM;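 also: values are mean inhibition of MuSK from the GSK PKIS kinase screening panel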
T2 sequence (whole entry): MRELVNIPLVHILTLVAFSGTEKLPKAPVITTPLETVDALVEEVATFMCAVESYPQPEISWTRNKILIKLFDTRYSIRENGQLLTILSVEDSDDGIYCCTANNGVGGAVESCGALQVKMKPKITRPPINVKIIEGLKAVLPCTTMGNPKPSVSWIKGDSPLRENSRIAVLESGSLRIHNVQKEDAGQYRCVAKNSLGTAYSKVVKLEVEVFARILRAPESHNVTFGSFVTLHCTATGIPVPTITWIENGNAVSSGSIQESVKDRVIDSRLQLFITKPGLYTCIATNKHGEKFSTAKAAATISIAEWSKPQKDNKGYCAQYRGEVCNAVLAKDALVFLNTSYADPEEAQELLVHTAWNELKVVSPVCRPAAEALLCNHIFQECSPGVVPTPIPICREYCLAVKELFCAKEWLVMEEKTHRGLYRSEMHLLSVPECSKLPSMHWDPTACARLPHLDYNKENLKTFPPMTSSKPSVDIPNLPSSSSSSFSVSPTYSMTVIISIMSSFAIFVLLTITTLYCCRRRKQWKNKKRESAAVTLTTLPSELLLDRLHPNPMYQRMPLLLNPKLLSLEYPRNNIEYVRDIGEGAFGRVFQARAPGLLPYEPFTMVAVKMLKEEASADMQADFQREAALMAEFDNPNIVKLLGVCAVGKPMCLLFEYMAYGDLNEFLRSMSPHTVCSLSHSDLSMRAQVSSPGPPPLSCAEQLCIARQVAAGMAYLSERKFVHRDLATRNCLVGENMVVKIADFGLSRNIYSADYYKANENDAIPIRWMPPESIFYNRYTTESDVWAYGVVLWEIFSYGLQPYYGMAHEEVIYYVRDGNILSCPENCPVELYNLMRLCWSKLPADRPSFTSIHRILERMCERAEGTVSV

Chain of Tyrosine-protein kinase Lck (Homo sapiens) (P06239 2-509 limits assumed): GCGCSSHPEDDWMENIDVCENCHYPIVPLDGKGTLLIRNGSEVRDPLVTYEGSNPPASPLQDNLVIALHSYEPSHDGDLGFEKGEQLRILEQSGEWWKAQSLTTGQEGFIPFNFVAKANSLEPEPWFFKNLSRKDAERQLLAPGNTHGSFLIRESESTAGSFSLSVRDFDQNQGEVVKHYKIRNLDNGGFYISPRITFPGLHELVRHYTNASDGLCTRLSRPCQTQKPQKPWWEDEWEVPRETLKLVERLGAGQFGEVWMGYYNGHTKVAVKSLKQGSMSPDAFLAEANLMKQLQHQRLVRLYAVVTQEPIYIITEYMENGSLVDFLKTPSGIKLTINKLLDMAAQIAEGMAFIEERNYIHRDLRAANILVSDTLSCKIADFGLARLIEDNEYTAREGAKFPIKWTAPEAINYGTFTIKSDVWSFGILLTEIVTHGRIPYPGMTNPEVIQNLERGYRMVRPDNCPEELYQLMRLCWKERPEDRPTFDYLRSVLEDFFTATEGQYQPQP
Chain of Mast/stem cell growth factor receptor Kit (Homo sapiens), P10721 [T670I] (P10721 whole entry T670I): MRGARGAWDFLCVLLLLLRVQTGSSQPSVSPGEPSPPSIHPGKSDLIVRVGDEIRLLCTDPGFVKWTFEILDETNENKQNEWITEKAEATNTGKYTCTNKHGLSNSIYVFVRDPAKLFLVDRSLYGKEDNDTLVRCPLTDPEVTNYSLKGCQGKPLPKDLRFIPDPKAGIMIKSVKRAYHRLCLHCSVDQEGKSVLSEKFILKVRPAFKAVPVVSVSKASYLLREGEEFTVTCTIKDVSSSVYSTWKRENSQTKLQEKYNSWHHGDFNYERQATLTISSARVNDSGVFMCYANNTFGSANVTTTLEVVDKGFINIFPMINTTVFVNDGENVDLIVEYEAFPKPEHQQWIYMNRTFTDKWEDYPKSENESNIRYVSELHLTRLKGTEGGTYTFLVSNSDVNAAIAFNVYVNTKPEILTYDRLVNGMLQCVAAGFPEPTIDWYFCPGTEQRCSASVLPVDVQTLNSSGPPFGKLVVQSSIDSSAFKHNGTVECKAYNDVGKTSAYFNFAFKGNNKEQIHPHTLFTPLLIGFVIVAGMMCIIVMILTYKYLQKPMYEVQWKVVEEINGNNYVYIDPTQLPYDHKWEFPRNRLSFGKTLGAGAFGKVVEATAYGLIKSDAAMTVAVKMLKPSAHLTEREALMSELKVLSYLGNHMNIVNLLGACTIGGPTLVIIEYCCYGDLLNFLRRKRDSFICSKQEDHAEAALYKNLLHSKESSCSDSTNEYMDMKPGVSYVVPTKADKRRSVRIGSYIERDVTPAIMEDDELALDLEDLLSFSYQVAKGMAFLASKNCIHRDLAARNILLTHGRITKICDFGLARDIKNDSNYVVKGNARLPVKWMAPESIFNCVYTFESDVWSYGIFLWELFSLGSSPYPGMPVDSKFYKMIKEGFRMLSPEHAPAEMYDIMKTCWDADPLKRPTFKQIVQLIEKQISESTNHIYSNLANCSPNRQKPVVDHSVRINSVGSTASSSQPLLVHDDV
Chain of Mast/stem cell growth factor receptor Kit (Homo sapiens), P10721 [D816V] (P10721 whole entry D816V): as the sequence (P10721 whole entry T670I) above, with I670T, D816V counted along it
Chain of Mast/stem cell growth factor receptor Kit (Homo sapiens) (P10721 whole entry): as the sequence (P10721 whole entry T670I) above, with I670T counted along it
Chain of Mast/stem cell growth factor receptor Kit (Homo sapiens), P10721 [V560G] (P10721 whole entry V560G): as the sequence (P10721 whole entry T670I) above, with V560G, I670T counted along it
Chain of Tyrosine-protein kinase Lyn (Homo sapiens) (P07948 2-512 limits assumed): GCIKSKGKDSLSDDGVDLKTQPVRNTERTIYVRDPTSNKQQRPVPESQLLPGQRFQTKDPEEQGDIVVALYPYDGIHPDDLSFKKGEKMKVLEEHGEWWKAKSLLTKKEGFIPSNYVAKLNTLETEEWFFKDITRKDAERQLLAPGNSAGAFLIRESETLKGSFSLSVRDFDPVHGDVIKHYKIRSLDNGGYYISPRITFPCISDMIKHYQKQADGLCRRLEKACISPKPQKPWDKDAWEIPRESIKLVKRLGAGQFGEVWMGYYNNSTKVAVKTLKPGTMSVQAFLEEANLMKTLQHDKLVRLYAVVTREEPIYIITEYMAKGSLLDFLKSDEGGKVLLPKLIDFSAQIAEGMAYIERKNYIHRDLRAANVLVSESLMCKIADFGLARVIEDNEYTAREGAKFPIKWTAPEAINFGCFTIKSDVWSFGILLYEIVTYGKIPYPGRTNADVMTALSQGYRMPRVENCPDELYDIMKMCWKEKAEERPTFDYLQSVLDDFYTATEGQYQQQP
Chain of Leukocyte tyrosine kinase receptor (Homo sapiens) (P29376 whole entry): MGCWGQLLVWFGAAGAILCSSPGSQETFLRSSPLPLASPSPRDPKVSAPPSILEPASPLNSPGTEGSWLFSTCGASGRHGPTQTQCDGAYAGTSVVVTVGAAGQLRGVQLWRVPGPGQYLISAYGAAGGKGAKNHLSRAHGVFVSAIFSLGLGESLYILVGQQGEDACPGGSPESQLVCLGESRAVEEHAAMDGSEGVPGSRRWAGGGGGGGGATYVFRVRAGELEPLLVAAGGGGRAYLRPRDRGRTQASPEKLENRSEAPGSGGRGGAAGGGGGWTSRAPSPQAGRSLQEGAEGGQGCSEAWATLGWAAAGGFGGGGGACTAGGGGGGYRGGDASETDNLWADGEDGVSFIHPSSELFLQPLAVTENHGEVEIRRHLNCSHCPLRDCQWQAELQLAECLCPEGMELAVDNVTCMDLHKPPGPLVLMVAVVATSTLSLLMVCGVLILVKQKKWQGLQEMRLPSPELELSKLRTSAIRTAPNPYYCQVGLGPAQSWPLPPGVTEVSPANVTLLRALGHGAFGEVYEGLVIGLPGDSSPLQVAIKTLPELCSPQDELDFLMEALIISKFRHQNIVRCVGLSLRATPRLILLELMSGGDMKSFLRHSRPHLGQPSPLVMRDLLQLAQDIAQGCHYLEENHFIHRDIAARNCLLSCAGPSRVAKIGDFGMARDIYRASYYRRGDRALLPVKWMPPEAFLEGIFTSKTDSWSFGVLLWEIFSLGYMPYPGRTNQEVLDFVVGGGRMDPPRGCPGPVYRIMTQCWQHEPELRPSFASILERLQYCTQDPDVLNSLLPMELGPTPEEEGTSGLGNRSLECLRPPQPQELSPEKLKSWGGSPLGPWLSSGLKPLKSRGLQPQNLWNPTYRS
Chain of Hepatocyte growth factor receptor (Homo sapiens) (P08581 whole entry): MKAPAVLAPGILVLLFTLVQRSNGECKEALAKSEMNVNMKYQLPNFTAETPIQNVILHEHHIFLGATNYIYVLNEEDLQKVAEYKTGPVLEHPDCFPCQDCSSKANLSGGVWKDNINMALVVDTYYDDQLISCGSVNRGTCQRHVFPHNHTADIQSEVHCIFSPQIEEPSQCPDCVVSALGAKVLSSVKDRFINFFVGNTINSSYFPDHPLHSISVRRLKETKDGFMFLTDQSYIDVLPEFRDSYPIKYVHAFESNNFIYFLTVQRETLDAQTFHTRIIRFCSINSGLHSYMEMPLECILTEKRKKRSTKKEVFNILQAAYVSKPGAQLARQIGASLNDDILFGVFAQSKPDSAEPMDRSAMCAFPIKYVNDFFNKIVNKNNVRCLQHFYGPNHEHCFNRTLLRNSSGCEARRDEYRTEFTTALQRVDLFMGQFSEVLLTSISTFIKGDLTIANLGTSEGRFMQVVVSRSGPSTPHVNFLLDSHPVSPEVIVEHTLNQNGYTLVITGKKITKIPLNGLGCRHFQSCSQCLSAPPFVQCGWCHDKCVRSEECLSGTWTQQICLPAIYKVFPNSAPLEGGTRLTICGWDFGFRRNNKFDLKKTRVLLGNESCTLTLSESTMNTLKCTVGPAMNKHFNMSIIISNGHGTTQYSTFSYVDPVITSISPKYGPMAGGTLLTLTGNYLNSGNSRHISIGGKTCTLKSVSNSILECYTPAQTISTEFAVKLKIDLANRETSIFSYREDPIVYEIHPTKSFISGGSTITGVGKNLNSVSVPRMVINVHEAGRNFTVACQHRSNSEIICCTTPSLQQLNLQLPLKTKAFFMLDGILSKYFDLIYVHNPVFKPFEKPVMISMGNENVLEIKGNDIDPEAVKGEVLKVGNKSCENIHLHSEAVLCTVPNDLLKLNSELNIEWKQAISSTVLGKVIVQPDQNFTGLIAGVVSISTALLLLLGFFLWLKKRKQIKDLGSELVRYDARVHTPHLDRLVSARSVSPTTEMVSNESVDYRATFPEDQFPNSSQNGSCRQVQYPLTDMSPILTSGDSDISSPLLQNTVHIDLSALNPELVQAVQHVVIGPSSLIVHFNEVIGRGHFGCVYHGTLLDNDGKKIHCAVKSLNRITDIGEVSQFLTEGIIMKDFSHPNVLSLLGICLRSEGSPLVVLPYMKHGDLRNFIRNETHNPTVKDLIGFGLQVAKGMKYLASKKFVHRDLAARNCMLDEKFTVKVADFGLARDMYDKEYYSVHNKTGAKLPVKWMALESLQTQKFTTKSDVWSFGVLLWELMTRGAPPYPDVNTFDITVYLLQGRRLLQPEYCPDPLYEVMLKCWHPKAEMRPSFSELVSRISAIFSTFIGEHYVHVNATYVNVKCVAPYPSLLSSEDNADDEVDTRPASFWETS

SMILES	inhibition [1]	inhibition [2]	inhibition [3]	inhibition [4]	inhibition [5]	inhibition [6]	inhibition [7]	inhibition [8]	inhibition [9]	inhibition [10]	inhibition [11]	inhibition [12]	inhibition [13]	inhibition [14]	inhibition [15]	inhibition [16]	inhibition [17]	inhibition [18]	inhibition [19]	inhibition [20]
FC(F)(F)c1ccc(-c2nn3ncccc3c2-c2ccnc(Nc3ccc4c(c3)OCCO4)n2)cc1	41.4%	-0.4%	4.93%	0.89%	6.31%	9.1%	21.1%	6.41%	42.5%	1.18%	3.42%	6.84%	37.1%	4.96%	30.8%	7.37%	8.55%	5.94%	12.1%	7.57%
Cc1cc(-c2ccccn2)cc(C)c1/C=C/c1cncc(-c2nn[nH]n2)c1	6.45%	0.82%	-1.39%	5.04%	0.22%	-3.07%	-1.86%	4.47%	12.1%	4.42%	4.93%	3.33%	14%	0.35%	9.56%	-0.39%	3.73%	2.88%	4.32%	3.02%
COc1cc2ncnc(Nc3ccc4c(cnn4Cc4ccccc4)c3)c2cc1OC	9.47%	1.06%	2.79%	2.31%	2.58%	-3.09%	2.41%	19.5%	61.1%	2.67%	2.45%	10.4%	46.1%	7.01%	40.7%	7%	45.5%	2.31%	4.07%	3.2%
Oc1cccc(-c2nc(-c3ccccc3)[nH]c2-c2ccncc2)c1	8.38%	-0.23%	6.52%	2.52%	3.34%	1.61%	3.96%	4.47%	17.7%	3.98%	7.05%	9.9%	31.3%	6.99%	25.4%	1.35%	6.42%	6.73%	11.1%	4.05%
NS(=O)(=O)c1cccc(-c2cc3ccncc3cc2OCc2ccccc2)c1	8.38%	6.43%	5.87%	2.04%	1.1%	3.77%	9.47%	2.52%	5.46%	2.44%	1.46%	5.16%	6.45%	2.95%	3.74%	4.79%	8.95%	3.75%	4.68%	0.26%
Cc1cc(Cl)cc2c1NC(=O)C2=NNc1ccc(S(N)(=O)=O)cc1	12.9%	4.18%	-3.52%	2.4%	3.29%	2.2%	7.35%	1.9%	1.89%	2.82%	2.25%	3.74%	4.11%	2.32%	4.84%	0.38%	0.48%	-0.26%	5.08%	2.21%
C[C@@H](Oc1cc(-n2cnc3ccc(OCC4CCN(C)CC4)cc32)sc1C(N)=O)c1ccccc1C(F)(F)F	0.09%	-2%	-1.63%	-0.04%	0.36%	2.2%	4.85%	5.2%	33.8%	-0.86%	3.18%	1.14%	18.9%	1.52%	16.5%	-0.95%	6.99%	2.85%	9.84%	41.3%
Cc1ccc2c(c1)/C(=N/Nc1ccc(S(N)(=O)=O)cc1)C(=O)N2	80.1%	-0.66%	-3.04%	3.2%	54.4%	1.27%	24.4%	1.15%	3.66%	0.21%	1%	0.12%	4.93%	0.75%	4.77%	-1.4%	1.27%	1.07%	4.08%	2.69%
N#Cc1cccc(Nc2nccc(-c3cnn4ncccc34)n2)c1	100%	4.4%	9.63%	32.2%	88.5%	24.4%	71.6%	4.61%	18.3%	6.31%	12.7%	6.49%	31.5%	4.82%	22.2%	7.85%	46%	6.82%	17.3%	5.72%
CN1CCN(C(=O)c2ccc(NC(=O)Nc3ccc(N(C)c4ccnc(Nc5ccc(CS(C)(=O)=O)cc5)n4)cc3)cc2)CC1	88.5%	1.27%	2.73%	10.6%	58.7%	75.1%	93.2%	5.01%	23.9%	2.61%	10.7%	2.45%	19.7%	1.67%	18.1%	12.8%	52.3%	45.6%	77.4%	5.5%
CS(=O)(=O)CCNCc1nc(-c2ccc3ncnc(Nc4ccc(OCc5cccc(C(F)(F)F)c5)cc4)c3c2)cs1	12.8%	-0.14%	1.52%	-0.86%	3.13%	0.77%	6.02%	2.25%	6.83%	3.1%	3.87%	2.63%	2.07%	2.44%	1.23%	3.74%	5.41%	4.81%	2.51%	1.29%
CN(c1ccc(NC(=O)Nc2ccc(OC(F)(F)F)cc2)cc1)c1ccnc(Nc2cccc(S(N)(=O)=O)c2)n1	95.3%	3.73%	2.45%	22.9%	89.9%	37.6%	93.4%	33.7%	80.1%	2.69%	6.43%	39.9%	83.2%	37.1%	83.6%	5.5%	49.2%	34.4%	64.9%	8.36%
CS(=O)(=O)Nc1cccc(-c2ccc3c(NC(=O)C4CC4)n[nH]c3c2)c1	-3.67%	1.45%	0.35%	-1.01%	-2.29%	0.19%	0.6%	1.99%	6.14%	1.68%	1.06%	1.17%	1.49%	0.4%	-0.21%	1.36%	1.01%	5.25%	1.91%	0.75%
CC(C)c1ccc(Nc2nccc(-c3cnn4ncccc34)n2)cc1	95.5%	2.6%	4.42%	19.5%	81.3%	17.7%	64%	1.2%	3.47%	2.91%	10.6%	4.07%	7.45%	2.28%	4.7%	1.42%	7.98%	4.89%	13.5%	3.14%
